Measured values taken from PubChem BioAssay (Tox21).
Values joined by “and” are separate entries in the source; they are usually repeats but may differ in a detail not shown here. Identical values can stand only once. Records with an inconclusive call do not appear. Entries that show only a call come without a potency. Some compounds were tested as several samples or in several runs, with calls that do not always agree. Active and inactive are the calls of the source. Unless noted, calls come from the whole dose curve; as a rule, active = well fitted curve in the direction sought with a large enough effect in the repeat runs; inconclusive = weak or mixed curves; inactive = no such curve, though single readings can be large; an effect the other way counts as inactive or inconclusive.

Columns and labels:
[1] = qHTS assay to identify small molecule antagonists of the androgen receptor (AR) signaling pathway using the MDA cell line in the presence of 0.5 nM R1881 - cell viability counter screen (AID 1259242); note: nearly all actives have a fitted effect of over 45% in size; note: potency is the fitted concentration of half-maximal effect
Outline: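 Fluorescence from CellTiter-Fluor, which reports protease activity of live cells, was read 30 min after reagent addition to MDA-kb2 cells that had been incubated 16 hr with compound and 0.5 nM R1881.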

[2] = biological target: Estrogen receptor (Homo sapiens) (UniProt P03372); assay: qHTS assay to identify small molecule antagonists of the estrogen receptor alpha (ER-alpha) signaling pathway using the BG1 cell line in the presence of 0.1 nM 17-beta-estradiol (AID 1259244); note: nearly all actives have a fitted effect of over 50% in size; note: potency is the fitted concentration of half-maximal effect
Outline: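 Quantitative high-throughput screen in VM7Luc4E2 cells: compound plus 0.1 nM E2 (final), 22 h, 37C, 5% CO2; ONE-Glo added, 30 min room temperature, luminescence measured.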

[3] = qHTS assay to identify small molecule HDAC inhibitors (AID 1259364); note: top concentration of the series differs between compounds; nearly all actives have a fitted effect of over 45% in size
Outline: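 Endogenous HDAC class I/II activity was measured in wild-type HCT-116 cells by HDAC-Glo luminescence after 2 h compound treatment.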

[4] = qHTS assay to identify small molecule HDAC inhibitors - cell viability counter screen (AID 1259365); note: series mostly up to about 92 µM; nearly all actives have a fitted effect of over 50% in size
Outline: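 HCT-116 (wild type), 1,500 cells/well, overnight 37C/5% CO2; compound in DMSO 2hr; CellTiter-Glo 30min RT; luminescence read.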

[5] = qHTS assay to identify small molecule agonists of the sonic hedgehog signaling (Shh) pathway - cell viability counter screen (AID 1259366); note: nearly all actives have a fitted effect of over 50% in size; note: potency is the fitted concentration of half-maximal effect
Outline: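 CellTiter-Fluor fluorescence read-out, 1 hr at 37C, added after 23hr compound exposure. Cells: 3T3 Gli1-Luc, an NIH/3T3 clone with stably integrated Gli1-Luc reporter, plated 4hr before compound.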

[6] = qHTS assay to identify small molecule antagonists of the sonic hedgehog signaling (Shh) pathway - cell viability counter screen (AID 1259367); note: nearly all actives have a fitted effect of over 55% in size
Outline: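 Seed 3T3 Gli1-Luc cells at 2,000 per well; incubate 4 hr; add compound in DMSO, then conditioned medium; incubate at 37C with 5% CO2; add CellTiter-Fluor after 23 hr; read fluorescence 1 hr later.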

[7] = qHTS assay to identify small molecule agonists of the sonic hedgehog signaling (Shh) pathway (AID 1259368; calls by dose curve;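 note: NIH/3T3-derived 3T3Gli1-Luc cells carrying a stable Gli1-driven firefly luciferase reporter; series mostly up to about 92 µM; nearly all actives have a fitted effect of over 15% in size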)
Outline: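 Luminescent signal was taken as a measure of Gli1-controlled luciferase expression in stably transfected NIH/3T3-derived cells that had been treated for 24 hr with compounds delivered in DMSO.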

[8] = biological target: Androgen receptor (Homo sapiens) (UniProt P10275); assay: qHTS assay to identify small molecule antagonists of the androgen receptor (AR) signaling pathway using the MDA cell line in the presence of 0.5 nM R1881 (AID 1259243); note: nearly all actives have a fitted effect of over 50% in size
Outline: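 Inhibition of R1881 (0.5 nM final) induced reporter signal was measured in human MDA-kb2 cells; note the MMTV promoter also responds to GR. Exposure lasted 16 hr at 37C.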

[9] = qHTS assay to identify small molecule phospholipidosis (PLD) inducers (AID 1259344; active = well fitted curve in the direction sought with a large enough effect; an effect the other way counts as inactive or inconclusive)
Outline: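 Quantitative HTS in HepG2: compound plus LipidTOX Red dye for 24 h, paraformaldehyde fixation with Hoechst 33342, widefield high-content imaging; amiodarone as positive and DMSO as negative control.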

[10] = qHTS assay to identify small molecule antagonists of the sonic hedgehog signaling (Shh) pathway (AID 1259369; calls by dose curve; note: nearly all actives have a fitted effect of over 45% in size; note: potency is the fitted concentration of half-maximal effect)
Outline: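 Screening used 3T3Gli1-Luc cells at 2,000 per well, compounds delivered in DMSO, and conditioned medium as agonist stimulus; plates incubated 24hr at 37 C and 5% CO2 before a 30min luciferase step.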

Estrogen receptor (Homo sapiens), sequence (P03372 whole entry, looked up): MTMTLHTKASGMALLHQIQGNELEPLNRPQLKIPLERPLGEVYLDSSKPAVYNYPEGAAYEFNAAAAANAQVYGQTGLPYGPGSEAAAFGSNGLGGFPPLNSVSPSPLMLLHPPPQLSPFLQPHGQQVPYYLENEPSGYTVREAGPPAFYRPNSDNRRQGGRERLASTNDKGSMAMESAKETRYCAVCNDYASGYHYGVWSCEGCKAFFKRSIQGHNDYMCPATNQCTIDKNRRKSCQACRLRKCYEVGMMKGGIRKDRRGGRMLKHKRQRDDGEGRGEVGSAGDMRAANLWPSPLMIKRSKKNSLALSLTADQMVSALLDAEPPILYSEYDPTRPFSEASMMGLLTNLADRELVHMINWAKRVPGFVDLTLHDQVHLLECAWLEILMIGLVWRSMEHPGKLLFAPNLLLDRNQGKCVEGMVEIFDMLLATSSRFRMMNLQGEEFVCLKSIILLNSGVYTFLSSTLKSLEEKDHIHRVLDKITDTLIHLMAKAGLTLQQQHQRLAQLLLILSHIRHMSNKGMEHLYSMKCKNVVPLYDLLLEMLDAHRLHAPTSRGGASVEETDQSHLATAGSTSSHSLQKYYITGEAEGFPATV
Androgen receptor (Homo sapiens), sequence (P10275 whole entry, looked up): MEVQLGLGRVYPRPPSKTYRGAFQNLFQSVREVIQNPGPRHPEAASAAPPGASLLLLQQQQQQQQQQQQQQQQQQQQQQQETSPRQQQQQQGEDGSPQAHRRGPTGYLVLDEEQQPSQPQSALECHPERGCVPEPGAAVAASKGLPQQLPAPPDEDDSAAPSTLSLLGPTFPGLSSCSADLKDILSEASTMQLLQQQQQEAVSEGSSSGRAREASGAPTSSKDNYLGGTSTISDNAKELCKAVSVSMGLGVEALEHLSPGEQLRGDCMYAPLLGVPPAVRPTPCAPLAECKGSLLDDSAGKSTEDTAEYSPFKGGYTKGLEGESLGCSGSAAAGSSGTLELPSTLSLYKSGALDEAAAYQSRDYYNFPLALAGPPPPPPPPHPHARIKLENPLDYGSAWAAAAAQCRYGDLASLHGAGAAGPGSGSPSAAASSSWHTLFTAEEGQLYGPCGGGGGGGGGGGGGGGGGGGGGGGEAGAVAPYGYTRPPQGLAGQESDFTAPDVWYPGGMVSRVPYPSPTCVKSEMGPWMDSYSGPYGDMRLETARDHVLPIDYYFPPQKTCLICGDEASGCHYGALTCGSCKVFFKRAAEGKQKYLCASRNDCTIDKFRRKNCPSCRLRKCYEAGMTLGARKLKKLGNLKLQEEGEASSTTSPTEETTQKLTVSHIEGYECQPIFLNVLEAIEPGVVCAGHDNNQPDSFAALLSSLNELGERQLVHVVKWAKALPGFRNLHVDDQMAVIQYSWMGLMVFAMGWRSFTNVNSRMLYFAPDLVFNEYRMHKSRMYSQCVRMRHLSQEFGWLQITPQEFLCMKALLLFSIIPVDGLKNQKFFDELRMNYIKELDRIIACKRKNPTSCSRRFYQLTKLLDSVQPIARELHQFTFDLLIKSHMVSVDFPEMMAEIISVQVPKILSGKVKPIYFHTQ

O=C(NC(=O)c1c(F)cccc1F)Nc1cc(Cl)c(F)c(Cl)c1F
Potency [1]: inactive
Potency [2]: inactive
Potency [3]: inactive
outcome [4]: inactive
Potency [5]: inactive
Potency [6]: inactive
outcome [7]: inactive

CCCCCCCCSC(=O)Oc1cc(Cl)nnc1-c1ccccc1
Potency [1]: inactive
Potency [2]: inactive
Potency [3]: inactive
outcome [4]: inactive
Potency [5]: inactive
Potency [6]: inactive
outcome [7]: inactive

CC(C)(C)c1cc(O)ccc1O
Potency [1]: inactive
Potency [2]: inactive
Potency [3]: inactive
outcome [4]: inactive
Potency [5]: inactive
Potency [6]: inactive
outcome [7]: inactive

COP(=O)(O)OC
Potency [1]: inactive
Potency [8]: inactive
Potency [3]: inactive
Potency [5]: inactive
Potency [6]: inactive
outcome [7]: inactive

CCCN1CCC[C@@H]2Cc3nc(N)ncc3C[C@H]21
Potency [1]: inactive
Potency [2]: inactive
Potency [9]: inactive
outcome [4]: inactive
Potency [5]: inactive
Potency [6]: inactive
outcome [7]: inactive

CCC(C)(C#N)N=NC(C)(C#N)CC (configuration not stated)
Potency [1]: inactive
Potency [2]: inactive
Potency [3]: inactive
outcome [4]: inactive
Potency [5]: inactive
Potency [6]: inactive
outcome [7]: inactive

COc1cc(CC(C)N)cc(OC)c1OC (configuration not stated)
Potency [1]: inactive
Potency [2]: inactive
Potency [3]: inactive
outcome [4]: inactive
Potency [5]: inactive
Potency [6]: inactive
outcome [7]: inactive
Potency [10]: inactive

CCOP(=S)(OCC)Oc1ccc(Cl)cc1Cl
Potency [1]: inactive
Potency [2]: inactive
Potency [3]: inactive
outcome [4]: inactive
Potency [5]: inactive
Potency [6]: inactive
outcome [7]: inactive

CS(=O)(=O)Cl
Potency [1]: inactive
Potency [2]: inactive
Potency [3]: inactive
outcome [4]: inactive
Potency [5]: inactive
Potency [6]: inactive
outcome [7]: inactive

C[C@]12C=CC(=O)C=C1CC[C@@H]1[C@@H]2CC[C@@]2(C)[C@H]1CC[C@]2(C)O
Potency [1]: inactive
Potency [2]: inactive
Potency [9]: inactive
Potency [3]: inactive
outcome [4]: inactive
Potency [5]: inactive
Potency [6]: inactive
outcome [7]: inactive

O=C1C2CC=CCC2C(=O)N1SC(Cl)(Cl)Cl (configuration not stated)
Potency [1]: inactive and 16.9 µM (active)
Potency [2]: inactive and 26.9 µM (active)
Potency [9]: inactive
outcome [4]: inactive
Potency [5]: inactive and 13.5 µM (active)
outcome [7]: inactive

COc1cccc(C=O)c1
Potency [1]: inactive
Potency [2]: inactive
Potency [3]: inactive
outcome [4]: inactive
Potency [5]: inactive
Potency [6]: inactive
outcome [7]: inactive
Potency [10]: inactive

N=C(N)[Se]
Potency [1]: inactive
Potency [2]: inactive
Potency [3]: inactive
outcome [4]: inactive
Potency [5]: inactive
Potency [6]: inactive
outcome [7]: inactive
Potency [10]: inactive

CN1C(=O)COc2c(C(=O)NC3CN4CCC3CC4)cc(Cl)cc21 (configuration not stated)
Potency [1]: inactive
Potency [2]: inactive
Potency [3]: inactive
outcome [4]: inactive
Potency [5]: inactive
Potency [6]: inactive
outcome [7]: inactive
Potency [10]: inactive

ClC1=C(Cl)C2(Cl)C(CBr)CC1(Cl)C2(Cl)Cl (configuration not stated)
Potency [1]: inactive
Potency [2]: inactive
Potency [3]: inactive
outcome [4]: inactive
Potency [5]: inactive
Potency [6]: inactive
outcome [7]: inactive
Potency [10]: inactive

CN(C)CCN(C)C
Potency [1]: inactive
Potency [2]: inactive
Potency [3]: inactive
outcome [4]: inactive
Potency [5]: inactive
Potency [6]: inactive
outcome [7]: inactive
Potency [10]: inactive

Cc1ccc2c(c1)C1CN(C)CCC1N2 (configuration not stated)
viability change, negative = cytotoxic [1]: -1.32% [at 19 µM] (inactive)
activity change, negative = inhibition [2]: -0.7% [at 19 µM] (inactive)
activity change, negative = inhibition [3]: -0.403% [at 19 µM] (inactive)
activity change, negative = cytotoxicity [4]: 1.1% [at 19 µM] (inactive)
viability change, negative = cytotoxic [5]: -5.79% [at 19 µM] (inactive)
viability change, negative = cytotoxic [6]: 5.33% [at 19 µM] (inactive)
activity change [7]: 0.824% [at 18.9 µM] (inactive)
activity change, negative = inhibition [10]: 7.51% [at 19 µM] (inactive)

CC(=O)CN(CC(C)=O)N=O
Potency [1]: inactive
Potency [2]: inactive
Potency [3]: inactive
outcome [4]: inactive
outcome [7]: inactive
Potency [10]: inactive

O=c1[nH]oc2c1CCNC2
Potency [1]: inactive
Potency [2]: inactive
Potency [3]: inactive
outcome [4]: inactive
Potency [5]: inactive
Potency [6]: inactive
outcome [7]: inactive
Potency [10]: inactive

O=C(O)C(Br)(Br)Br
Potency [1]: inactive
Potency [2]: inactive
Potency [3]: inactive
outcome [4]: inactive
Potency [5]: inactive
Potency [6]: inactive
outcome [7]: inactive
Potency [10]: inactive

C(COCC1CO1)OCC1CO1 (configuration not stated)
Potency [1]: inactive
Potency [2]: inactive
Potency [3]: inactive
outcome [4]: inactive
outcome [7]: inactive
Potency [10]: 34.4 µM (active)

O=P(O)(O)CN(CP(=O)(O)O)CP(=O)(O)O
Potency [1]: inactive
Potency [2]: inactive
Potency [3]: inactive
outcome [4]: inactive
Potency [5]: inactive
Potency [6]: inactive
outcome [7]: inactive
Potency [10]: inactive

CC[C@H](O)C(C[C@H](C)N(C)C)(c1ccccc1)c1ccccc1
Potency [1]: inactive
Potency [2]: inactive
Potency [3]: inactive
outcome [4]: inactive
outcome [7]: inactive

CC1N=C(N)OC1c1ccccc1 (configuration not stated)
Potency [1]: inactive
Potency [2]: inactive
Potency [3]: inactive
outcome [4]: inactive
Potency [6]: inactive
outcome [7]: inactive

O=C(O)c1c(Cl)ccc2cc(Cl)cnc12
Potency [1]: inactive
Potency [2]: inactive
Potency [3]: inactive
outcome [4]: inactive
Potency [6]: inactive
outcome [7]: inactive
Potency [10]: inactive

C=C1C[C@@H]2[C@H](CC[C@]3(C)C(=O)CC[C@@H]23)[C@@]2(C)C=CC(=O)C=C12
Potency [1]: inactive
Potency [2]: inactive
Potency [3]: inactive
outcome [4]: inactive
Potency [5]: inactive
Potency [6]: inactive
outcome [7]: inactive
Potency [10]: 6.68 µM (active)

CCCN1CCC[C@@H]2Cc3[nH]ncc3C[C@H]21
Potency [1]: inactive
Potency [2]: inactive
Potency [3]: inactive
outcome [4]: inactive
Potency [5]: inactive
Potency [6]: inactive
outcome [7]: inactive
Potency [10]: inactive

NCCOS(=O)(=O)O
Potency [1]: inactive
Potency [2]: inactive
Potency [3]: inactive
outcome [4]: inactive
Potency [5]: inactive
outcome [7]: inactive
Potency [10]: inactive

COc1cc(CCN)cc(OC)c1OC
Potency [1]: inactive
Potency [2]: inactive
Potency [3]: inactive
outcome [4]: inactive
Potency [5]: inactive
Potency [6]: inactive
outcome [7]: inactive
Potency [10]: inactive

CCOC(=O)CCl
Potency [1]: inactive
Potency [2]: inactive
Potency [3]: inactive
outcome [4]: inactive
Potency [6]: inactive
outcome [7]: inactive
Potency [10]: inactive
